# Reference: PMC12864922, “TDP-43 directly inhibits mRNA accumulation in neurites through modulation of mRNA stability”
# Over roughly 9,900 sequences, “r (bound/input frequency ratio)” has its median near 0.7; the highest 2% begin near 6.5. This excerpt belongs to a sample that is enriched for the highest values.
# B1: ENSMUSG00000061578.285|Ksr2 (ssRNA)
# RNA: GGGAGUUCUACAGUCCGACGAUCGCUUCGAUAUCCGCAUGCUAGGAUAUAUCUCUGUGGCCAGGGCUGGACUGAGACUGACCCCCUCCUACUAAGCAUCUUAGAGUUUCUCUUUUCUCUUUAAUUGCAUCAGGACCCCUUUGGUCCAUGUACCCCGGUCUCUGUCACAUGCCUUUGUAUCUUGGAGGAAGUAAGAGAGGAGAGAGCCAGGGAGGGCUGAAGCUCUGGGACCCUGAAGUGUCCCCCGGGAACUGGGACUCACUCAUCUUCUCCUGUUUGUAGCUCAAUGACCCAGUGGGUCACACUCUUGCGGUCGCACUAGUGUGGAAUUCUCGGGUGUCAAGG
# B2: ENSMUSG00000029028.201|Lrrc47 (ssRNA)
# RNA: GGGAGUUCUACAGUCCGACGAUCGCUUCGAUAUCCGCAUGCUAAGCACACAGCUGCCAUCCCUCGAGCCACAGUGCCUGGUCCUAAGGACCCAGCAGCUGCACAGAGGACUUGGUGGCCCCGUGCCUUGCCAUCUGGCUGAGAAGAGAACCAGACCCUCAGCCUUCCCCCUCGACACCUUCUCGUUGGUGACCUCUGACCUUAAAGGACCAUUUCUACCUUCUGUAAAAGAACACCUGUUUGGGGUUGCGUGCGGCUUUCAUCCUAAGGCCGUGCGAGAGCCGUUAGCUGUCAGAACUAGUGACUCUUGCGGUCGCACUAGUGUGGAAUUCUCGGGUGUCAAGG
# B3: ENSMUSG00000028439.16|Fam219a (ssRNA)
# RNA: GGGAGUUCUACAGUCCGACGAUCGCUUCGAUAUCCGCAUGCUAAUUCAGUAGUGGGCGGGGUCGCCGCGGUGCACGGGGCGCUGACCUGGGCCCGGUGGGAUGCAGCAGGAGAGACCCCUACCCUGCUGGUCCACUGGUCCCCAGCCCCGCGCCUCUUAGAGCCGCCAACCUCGUAACAGUCAUUGCUUCCUCCUAUGGUAGGACGUGUACCUCUGUGUGUUCAAGGAGCCGGAGAAACCAAAACCGGGUCUGUCUCCAGCCCCGGGGCUGAGGAGGGGUGGGCACUGUUUGUUCGGUUACUUCUCUUGCGGUCGCACUAGUGUGGAAUUCUCGGGUGUCAAGG
# B4: ENSMUSG00000031028.682|Tub|139:143;183:187;256:260 (ssRNA)
# RNA: GGGAGUUCUACAGUCCGACGAUCGCUUCGAUAUCCGCAUGCUACUAUUUUGGAGUGGUCAGACAUUUUAUUUUUGUUCAAAAUUAUCUGGAGUUUUAGACAAACUUGCAAAACUGUGCUUUUAUUAAGUGACUUUUUGAAUAAACUUUUUGGUAUUCUGAAGCAAAUGUAUUUAUUUAUUGCAUACUGCAAUGACAAACUUGGUAUUUUCCCAUAAUGACAUUAUCAUACUUGUAGAAUUUAGUGUUUGUCUAAGUACAGACAUGUAUCAACACAUUAAACUUGAACUGUUUGACGGCACACACUCUUGCGGUCGCACUAGUGUGGAAUUCUCGGGUGUCAAGG
# B5: ENSMUSG00000090935.52|Synj2bp (ssRNA)
# RNA: GGGAGUUCUACAGUCCGACGAUCGCUUCGAUAUCCGCAUGCUAGUGUCCCUGAGAGUACAGCACAGGUUACCAGUGCAGAAUGGACCUAUAGUACAUCGAGGUGAAGGAGAGCCAAGUGGAGUUCCUGUAGCUAUGGUGCUGCUACCAGUGUUUGCCCUCACCAUGGUAGCAGUUUGGGCCUUCGUGAGAUACCGAAAGCAGCUUUGAAAUGCUUGCUGUCUUCCAGUGUGUCCAAUGAACUCUCUCUCUCACUCACCAUCUCUGACAUCCUCCCAUAUUCUUUCUCCUCCACAUAGCCAAUACUCUUGCGGUCGCACUAGUGUGGAAUUCUCGGGUGUCAAGG
# B6: ENSMUSG00000061578.273|Ksr2 (ssRNA)
# RNA: GGGAGUUCUACAGUCCGACGAUCGCUUCGAUAUCCGCAUGCUAGGCCCUGGGCUCCAGAGUCGCUGAAGACCACUCUCCACAGCAGCUGUAACCCCAUCUAACAAGCCCUGUUCUGGAUAUAUCUCUGUGGCCAGGGCUGGACUGAGACUGACCCCCUCCUACUAAGCAUCUUAGAGUUUCUCUUUUCUCUUUAAUUGCAUCAGGACCCCUUUGGUCCAUGUACCCCGGUCUCUGUCACAUGCCUUUGUAUCUUGGAGGAAGUAAGAGAGGAGAGAGCCAGGGAGGGCUGAAGCUCUGGGACCCUCUUGCGGUCGCACUAGUGUGGAAUUCUCGGGUGUCAAGG
# B7: ENSMUSG00000058297.286|Spock2|1:6;125:130 (ssRNA)
# RNA: GGGAGUUCUACAGUCCGACGAUCGCUUCGAUAUCCGCAUGCUAACACACAGAGAGAGAGAGAGAGAGAGAGAGAGAGAGAGAGAGAAAGAGAGAGAGAAUGAGAGAGAAUGAGAGAGAGAAUACCCGAGGGCCACCCUGAUGCCCAGGAAGAGUGAGGGCAGCCCCCACACACGUGGAAGAGGCUGGGCAGCUAGCUACUGGGGACCUUGUGCUGAGGCUUCCAGGACAAAGCCCCAGUCUGGCUCUCCCCCAGCCUCUCAGGGGCACUGGCUGGUCACAUCCACUGAGUAUUGAUCGGUUGGCUCUUGCGGUCGCACUAGUGUGGAAUUCUCGGGUGUCAAGG
# B8: ENSMUSG00000058297.284|Spock2|1:18;137:142 (ssRNA)
# RNA: GGGAGUUCUACAGUCCGACGAUCGCUUCGAUAUCCGCAUGCUAACACACACACACACACACAGAGAGAGAGAGAGAGAGAGAGAGAGAGAGAGAGAGAAAGAGAGAGAGAAUGAGAGAGAAUGAGAGAGAGAAUACCCGAGGGCCACCCUGAUGCCCAGGAAGAGUGAGGGCAGCCCCCACACACGUGGAAGAGGCUGGGCAGCUAGCUACUGGGGACCUUGUGCUGAGGCUUCCAGGACAAAGCCCCAGUCUGGCUCUCCCCCAGCCUCUCAGGGGCACUGGCUGGUCACAUCCACUGAGUACUCUUGCGGUCGCACUAGUGUGGAAUUCUCGGGUGUCAAGG
# B9: ENSMUSG00000058297.297|Spock2|59:64 (ssRNA)
# RNA: GGGAGUUCUACAGUCCGACGAUCGCUUCGAUAUCCGCAUGCUAUGAGAGAGAGAAUACCCGAGGGCCACCCUGAUGCCCAGGAAGAGUGAGGGCAGCCCCCACACACGUGGAAGAGGCUGGGCAGCUAGCUACUGGGGACCUUGUGCUGAGGCUUCCAGGACAAAGCCCCAGUCUGGCUCUCCCCCAGCCUCUCAGGGGCACUGGCUGGUCACAUCCACUGAGUAUUGAUCGGUUGGACUUUAGGGAAGAGCCUCCUCCUUCCCAUUCCUUUCUGCCACCCUGGAAUGGCCACCUUAAUCGUCCUCUUGCGGUCGCACUAGUGUGGAAUUCUCGGGUGUCAAGG
# B10: ENSMUSG00000058297.285|Spock2|1:12;131:136 (ssRNA)
# RNA: GGGAGUUCUACAGUCCGACGAUCGCUUCGAUAUCCGCAUGCUAACACACACACACAGAGAGAGAGAGAGAGAGAGAGAGAGAGAGAGAGAGAAAGAGAGAGAGAAUGAGAGAGAAUGAGAGAGAGAAUACCCGAGGGCCACCCUGAUGCCCAGGAAGAGUGAGGGCAGCCCCCACACACGUGGAAGAGGCUGGGCAGCUAGCUACUGGGGACCUUGUGCUGAGGCUUCCAGGACAAAGCCCCAGUCUGGCUCUCCCCCAGCCUCUCAGGGGCACUGGCUGGUCACAUCCACUGAGUAUUGAUCCUCUUGCGGUCGCACUAGUGUGGAAUUCUCGGGUGUCAAGG
# Biological target: TDP-43 (Homo sapiens, UniProt Q13148 1-414)
# Test: RNA Bind-n-Seq with designed 260-mer pool; 25 mM Tris-HCl, 150 mM KCl, 3 mM MgCl2, BSA (printed 500 mg/mL), 20 units/mL SUPERase IN; pH not stated; 500 nM RNA pool, 1 h, 4 C; TDP-43 5, 50, 500 nM; high values mean tight binding
# Details: protein: recombinant; tags: SBP (GST cleaved off with PreScission; pGEX-GST-SBP)
# Summary of the method: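 For each oligo, R gives binding as its mapped-read-normalized abundance after pulldown divided by its abundance in input. Bead-captured SBP-tagged TDP-43 (5, 50 or 500 nM) was incubated with 500 nM of an in vitro-transcribed 260-nt 3′ UTR oligo pool for 1 h at 4 °C in 25 mM Tris-HCl, 150 mM KCl, 3 mM MgCl2, BSA and SUPERase IN on streptavidin beads. Washed, biotin-eluted RNA was reverse transcribed, PCR-amplified and sequenced.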
# TDP-43, sequence (Q13148 whole entry): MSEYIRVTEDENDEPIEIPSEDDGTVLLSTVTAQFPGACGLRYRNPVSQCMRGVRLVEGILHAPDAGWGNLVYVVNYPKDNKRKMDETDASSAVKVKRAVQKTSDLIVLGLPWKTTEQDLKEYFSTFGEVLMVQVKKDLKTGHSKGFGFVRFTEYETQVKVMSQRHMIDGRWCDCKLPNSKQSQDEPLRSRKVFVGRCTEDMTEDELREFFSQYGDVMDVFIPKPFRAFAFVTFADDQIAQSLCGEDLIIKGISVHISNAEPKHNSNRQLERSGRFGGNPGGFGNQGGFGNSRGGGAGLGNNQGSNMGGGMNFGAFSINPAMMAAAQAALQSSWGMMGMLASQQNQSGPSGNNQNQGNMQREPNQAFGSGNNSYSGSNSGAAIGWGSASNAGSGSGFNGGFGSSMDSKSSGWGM
row,Binder,binding signal
1,B1,0.368 R (bound/input frequency ratio)
2,B2,0.156 R (bound/input frequency ratio)
3,B3,0.466 R (bound/input frequency ratio)
4,B4,0.0217 R (bound/input frequency ratio)
5,B5,1.19 R (bound/input frequency ratio)
6,B6,0.384 R (bound/input frequency ratio)
7,B7,6.42 R (bound/input frequency ratio)
8,B8,8.98 R (bound/input frequency ratio)
9,B9,6.44 R (bound/input frequency ratio)
10,B10,7.3 R (bound/input frequency ratio)
